The campaign covered roughly 69,000 compounds. About 8,600 (12%) showed an effect of 50% or more. Shown is part of a subset that was picked to be rich in strong results.
tested on: Plasmodium berghei; experiment: Screen against P. berghei liver stage (PbLuc), transformed with Luciferase, at 10uM; format: functional, HepG2; details: tested at 10 uM

First: Cc1cc(NC(C)c2nncn2C2CCCC2)n2nc(C)c(C)c2n1 (stereo unspecified)
Second: Cc1cnc(C)c(N2C[C@H]3OC(=O)N(C4CCCC4)[C@H]3C2)n1
The INHIBITION of the first is lower: 32.1% for the first, 68.1% for the second.

Compared with `CC1CCN(c2nccn3c(=O)[nH]nc23)CC1`, `Cc1cc(N2CCC(CC(N)=O)CC2)nc(-c2ccncc2)n1` is lower in INHIBITION: 16.8% for the first, 16.1% for the second.

Compared with `Cc1oc(-c2cccc(F)c2F)nc1CN(CCO)C(C)C`, `O=C(NCCO)Nc1c(F)cc(F)cc1-c1ccccc1` is higher in INHIBITION: 13.6% for the first, 33% for the second.

Going from `CNC(=O)c1ccc(C2CN(C(=O)c3coc(C)n3)CCO2)nc1` (stereo unspecified) to `CNc1cc(C2CN(C(=O)c3ccn(C)n3)CCO2)nc(C)n1` (stereo unspecified), the INHIBITION falls from -24.1% to -29%.

Going from `FC(F)(F)COCCN1CCOC(Cn2cccn2)C1` (stereo unspecified) to `Cc1cc(C)n(CC2CN(CCOc3cccc(C#N)c3)CCO2)n1` (stereo unspecified), the INHIBITION falls from 40% to 20.6%.

Going from `CCCNC(=O)NC(=O)CNC(C)(C)c1ccc2c(c1)OCCO2` to `O=C(Cc1ccc2c(c1)OCCO2)N1CCN(c2cnccn2)CC1`, the INHIBITION falls from -4.94% to -5.25%.

Going from `Cc1ccc(C(N)=O)c(N2C[C@H]3OC(=O)N(C4CCCC4)[C@H]3C2)n1` to `COc1ccccc1CN1C(=O)O[C@@H]2CN(c3nc(C)cnc3C)C[C@@H]21`, the INHIBITION rises from -14.1% to 20.9%.

First: CC(C(=O)NCc1ccc(N2CCCC2)nc1)S(C)(=O)=O (stereo unspecified)
Second: COc1cccc(S(=O)(=O)CCN2CCCCC2)c1
The INHIBITION of the first is higher: 45.7% for the first, -11.1% for the second.

Compared with `Cc1cccc(C(=O)N2CCCN(Cc3cscn3)CC2)c1`, `COc1ccsc1C(=O)N1CCCN(Cc2cscn2)CC1` is lower in INHIBITION: -33.7% for the first, -51.5% for the second.

First: CCOC(=O)CCn1cnc2onc(-c3ccc(OC)cc3)c2c1=O
Second: CCOC(=O)CCn1cnc2onc(-c3cc(OC)ccc3Cl)c2c1=O
The INHIBITION of the first is higher: 71.4% for the first, -8.07% for the second.

Going from `COc1ccc(Cl)c(-c2noc3ncn(CCC(=O)O)c(=O)c23)c1` to `CCn1c(=O)[nH]c2cn(-c3cccc(Cl)c3)c(=O)n21`, the INHIBITION falls from 25.9% to -35.5%.

Going from `Cc1noc(C)c1CC(=O)N1CCc2sccc2C1` to `Cc1ccc(NCc2cn3c(n2)CN(Cc2ccc(C)o2)CC3)nn1`, the INHIBITION rises from 19.2% to 29.8%.

Going from `CS(=O)(=O)CCSc1cccc(C#N)c1` to `CCS(=O)(=O)CCSc1cccc(C#N)c1`, the INHIBITION falls from 7.84% to 7.43%.

Going from `CCCS(=O)(=O)CCSc1cccc(C#N)c1` to `COCCN1CCN(CCS(=O)(=O)c2cccc(OC)c2)CC1`, the INHIBITION rises from 51.4% to 92.8%.

Going from `Cc1nsc(C(=O)NCCc2ccccc2)n1` to `Cc1nsc(C(=O)NCCCc2ccccc2)n1`, the INHIBITION rises from -67.9% to 58.1%.

Going from `Cc1nsc(C(=O)NCCc2cccs2)n1` to `Cc1nsc(C(=O)NCCc2ccc(Cl)cc2)n1`, the INHIBITION rises from -12.1% to 20.9%.

First: Cc1nsc(C(=O)NCCc2ccc(S(N)(=O)=O)cc2)n1
Second: Cc1nsc(C(=O)NCCc2ccc(F)cc2)n1
The INHIBITION of the first is higher: 69.5% for the first, -10.6% for the second.

Compared with `CC(C)(O)CCc1cccc(C(=O)N2CCC[C@H]2CN2CCCC2)c1`, `COc1cccc(S(=O)(=O)CCN2CCCN(C(C)=O)CC2)c1` is higher in INHIBITION: 1.56% for the first, 45.8% for the second.

First: Cc1ccc(NC2CCN(C(=O)c3ccc4c(c3)CCC4)CC2)nn1
Second: Cc1ccc(N2CCCN(C(=O)c3cn(C)c4ccccc34)CC2)nn1
The INHIBITION of the first is lower: 18.2% for the first, 87.2% for the second.

Compared with `CCC(CC)NC(=O)c1nc2n(n1)-c1ccccc1S(=O)(=O)N2`, `CCn1nc(C)cc1C(=O)NCc1nc(C)no1` is higher in INHIBITION: -9.07% for the first, 17.5% for the second.

Compared with `Cc1n[nH]c(C)c1-c1nccnc1CC1CCCN(C)C1` (stereo unspecified), `Cc1cc(C)n(CC2CN(c3nnc(C)c(C)c3C#N)CCO2)n1` (stereo unspecified) is higher in INHIBITION: 23.2% for the first, 53.1% for the second.

Going from `c1ccc(-c2nnc(CN3C[C@H]4CC[C@@H](C3)N(CC3CCC3)C4)o2)cc1` to `Oc1ccc(N2CCC(Cc3ccccc3)CC2)nn1`, the INHIBITION rises from 46.6% to 83.8%.

Compared with `Cc1ccc(C(=O)N2CC[C@H]3[C@@H]2CCC(=O)N3c2cccnc2)o1`, `Cn1cc(C(=O)N2CCCN(c3cccnn3)CC2)c2ccccc21` is lower in INHIBITION: 23.1% for the first, -0.532% for the second.

Going from `COc1cccc(S(=O)(=O)CCN2CCN(CCO)CC2)c1` to `COc1cccc(S(=O)(=O)CCN2CCN(CC(F)F)CC2)c1`, the INHIBITION rises from 8.24% to 28.2%.

Compared with `COc1cccc(S(=O)(=O)CCN2CCC3(CC2)OCCO3)c1`, `CN(C)C(=O)NC1COC2(CCN(Cc3ccccc3)CC2)C1` (stereo unspecified) is lower in INHIBITION: 60% for the first, 37.5% for the second.

First: Cc1cc(CN2C[C@H](OCC3CCOCC3)[C@H]3COC[C@H]32)oc1C
Second: Cc1noc([C@@]23CCO[C@@H]2CCN(CC2CCOCC2)C3)n1
The INHIBITION of the first is higher: 44.4% for the first, 17.3% for the second.

Compared with `CCc1cc(NCCCOC2CCN(C)CC2)ncn1`, `CC(=O)NCC1CCN(c2cc(C)nc(-c3ccncc3)n2)CC1` is higher in INHIBITION: 25.5% for the first, 33.3% for the second.

First: c1ccc2c(c1)CCN(c1nc(N3CCOCC3)c3nn[nH]c3n1)C2
Second: c1ccc2c(c1)CCN2c1nc(N2CCOCC2)c2nn[nH]c2n1
The INHIBITION of the first is higher: 54% for the first, 39.9% for the second.

First: C1CCN(c2nc(N3CCOCC3)nc3[nH]nnc23)CC1
Second: Cc1nc(C)n(CC2CN(c3nnc(C)c(C)c3C#N)CCO2)n1 (stereo unspecified)
The INHIBITION of the first is higher: 36.7% for the first, -27.3% for the second.

First: Cc1nc(C)n(CC2CN(CCOc3ccc(C#N)cc3)CCO2)n1 (stereo unspecified)
Second: Cc1cc(C)n(CC2CN(CCOc3ccc(C#N)cc3)CCO2)n1 (stereo unspecified)
The INHIBITION of the first is lower: 42% for the first, 51.1% for the second.

First: CCC1CN(c2nnc(C)c(C)c2C#N)CCO1 (stereo unspecified)
Second: CCCS(=O)(=O)c1ccc(N2CCC(Cc3ccccc3)CC2)nn1
The INHIBITION of the first is lower: 17.8% for the first, 23.7% for the second.

Compared with `CC(N)Cc1ccccc1Sc1ccccc1` (stereo unspecified), `Cc1cc(N2CCC(Cc3ccccc3)CC2)nc(-c2ccncc2)n1` is higher in INHIBITION: 24.7% for the first, 71.3% for the second.

Compared with `CCc1nc(CNc2ccc(F)cc2I)no1`, `CC(C)n1ccc(C(=O)NCC(O)c2c(Cl)cccc2Cl)n1` (stereo unspecified) is higher in INHIBITION: -58.5% for the first, 24.3% for the second.

First: CN1CCN(CC2CN(CC3CC3)Cc3nccn3C2)CC1 (stereo unspecified)
Second: Cc1cnc2n1CCN(C)C21CCN(CC2CC2)CC1
The INHIBITION of the first is higher: 19.4% for the first, 12.1% for the second.

Going from `O=C(O)c1ccc(N2CCC(Cc3ccccc3)CC2)nn1` to `Cc1ccc(N2CCCN(C(=O)c3cccc4c3ccn4C)CC2)nn1`, the INHIBITION rises from -23.2% to 38.5%.

`CC(C)C(O)CNC(=O)Nc1cnn(C(C)C)c1` (stereo unspecified) gave an INHIBITION of -4.73%.
